Structures can show the parent of a compound that is named as a salt.
test system: Danio rerio larvae (5 dpf); test: activity during period 15 (no stimuli), difference vs DMSO (percentage points (treated minus DMSO)); higher = more of the behaviour than the DMSO vehicle control; conditions: 10 µM; exposure time: 3 h pre-incubation + 3 h imaging
Procedure: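 5-dpf wild-type zebrafish larvae were imaged in 96-well plates. They were treated with 190 Tocris FDA-approved drugs at 10 µM (1 µl/ml DMSO) for 3 h before and 3 h during imaging at 28.5 °C, 48 larvae per drug. Automated image analysis gave % time moving and optomotor responses. Values are drug group mean minus DMSO vehicle mean (n=844), in percentage points, for 10 behaviours.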

Structure (SMILES)	activity during period 15
CCCCCCCN(CC)CCCC(O)c1ccc(NS(C)(=O)=O)cc1 (stereo not given) [Ibutilide hemifumarate]	-10
C[C@H](Cc1cc2c(c(C(N)=O)c1)N(CCCO)CC2)NCCOc1ccccc1OCC(F)(F)F [Silodosin]	-7.59
COc1cc([C@@H]2c3cc4c(cc3[C@@H](O[C@@H]3O[C@@H]5CO[C@@H](C)O[C@H]5[C@H](O)[C@H]3O)[C@H]3COC(=O)[C@H]23)OCO4)cc(OC)c1O [Etoposide]	-4.13
NS(=O)(=O)c1cc2c(cc1Cl)NC(C1CC3C=CC1C3)NS2(=O)=O (stereo not given) [Cyclothiazide]	3.93
CC1(C)O[C@@H]2[C@@H](CO[C@@]3(COS(N)(=O)=O)OC(C)(C)O[C@@H]23)O1 [Topiramate]	3.85
CCOC(=O)[C@H](CCc1ccccc1)N[C@H]1CCc2ccccc2N(CC(=O)O)C1=O [Benazepril hydrochloride]	4.55
CCOC(=O)[C@H](CCc1ccccc1)N[C@@H](C)C(=O)N1[C@H](C(=O)O)C[C@@H]2CCC[C@@H]21 [Ramipril]	-2.34
Nc1nc(NC2CC2)c2ncn([C@H]3C=C[C@@H](CO)C3)c2n1 [Abacavir hemisulfate]	-3.3
CN1CCN(CCCN2c3ccccc3Sc3ccc(Cl)cc32)CC1 [Prochlorperazine dimaleate]	16.6
Cc1cccc(C)c1OCC(C)N (stereo not given) [Mexiletine hydrochloride]	6.49
CCCc1nn(C)c2c(=O)[nH]c(-c3cc(S(=O)(=O)N4CCN(C)CC4)ccc3OCC)nc12 [Sildenafil citrate]	-20.2
CCc1ccc(CCOc2ccc(CC3SC(=O)NC3=O)cc2)nc1 (stereo not given) [Pioglitazone hydrochloride]	-0.879
CC(=O)S[C@@H]1CC2=CC(=O)CC[C@]2(C)[C@H]2CC[C@@]3(C)[C@@H](CC[C@@]34CCC(=O)O4)[C@H]12 [Spironolactone]	-1.27
NC(=O)c1ncn([C@@H]2O[C@H](CO)[C@@H](O)[C@H]2O)n1 [Ribavirin]	-3.78
CCOC(=O)N1CCC(=C2c3ccc(Cl)cc3CCc3cccnc32)CC1 [Loratidine]	-25
COCCCOc1cc(C[C@@H](C[C@H](N)[C@@H](O)C[C@H](C(=O)NCC(C)(C)C(N)=O)C(C)C)C(C)C)ccc1OC [Aliskiren hemifumarate]	-3.61
C[C@@H]1C[C@H]2[C@@H]3CCC4=CC(=O)C=C[C@]4(C)[C@@]3(F)[C@@H](O)C[C@]2(C)[C@@]1(O)C(=O)CO [Dexamethasone]	2.91
CN1CC2c3ccccc3Oc3ccc(Cl)cc3C2C1 (stereo not given) [Asenapine maleate]	40.8
CCOc1nc2cccc(C(=O)O)c2n1Cc1ccc(-c2ccccc2-c2nnn[nH]2)cc1 [Candesartan]	-1.51
COc1c(C)c2c(c(O)c1C/C=C(\C)CCC(=O)OCCN1CCOCC1)C(=O)OC2 [Mycophenolate mofetil]	-0.943

Structure (SMILES)	activity during period 15
N#C[C@@H]1C[C@@H]2C[C@@H]2N1C(=O)[C@@H](N)C12CC3CC(CC(O)(C3)C1)C2 [Saxagliptin hydrochloride]	5.2
CC(C)c1nc(CN(C)C(=O)N[C@H](C(=O)N[C@@H](Cc2ccccc2)C[C@H](O)[C@H](Cc2ccccc2)NC(=O)OCc2cncs2)C(C)C)cs1 [Ritonavir]	-8.67
CC(C)(C(=O)c1cccnc1)c1cccnc1 [Metyrapone]	-7.26
C[C@]12CC[C@@H]3c4ccc(O)cc4C[C@@H](CCCCCCCCC[S+]([O-])CCCC(F)(F)C(F)(F)F)[C@H]3[C@@H]1CC[C@@H]2O (stereo not given in full)	4.53
CNC(=O)c1ccccc1Sc1ccc2c(/C=C/c3ccccn3)n[nH]c2c1 [Axitinib]	3.22
CNS(=O)(=O)Cc1ccc2[nH]cc(CCN(C)C)c2c1 [Sumatriptan succinate]	3.89
COc1cc2nc(N3CCN(C(=O)C4COc5ccccc5O4)CC3)nc(N)c2cc1OC (stereo not given) [Doxazosin mesylate]	-7.81
O=c1[nH]c(=O)n([C@H]2C[C@H](O)[C@@H](CO)O2)cc1C(F)(F)F [Trifluorothymidine]	-1.33
Cc1ccc(NC(=O)c2ccc(CN3CCN(C)CC3)cc2)cc1Nc1nccc(-c2cccnc2)n1 [Imatinib mesylate]	-11.6
CC(C)CN(C[C@@H](O)[C@H](Cc1ccccc1)NC(=O)O[C@H]1CO[C@H]2OCC[C@H]21)S(=O)(=O)c1ccc(N)cc1 [Darunavir]	11.1
NC(=O)N1c2ccccc2C=Cc2ccccc21 [Carbamazepine]	-0.716
CNCc1ccc(-c2[nH]c3cc(F)cc4c3c2CCNC4=O)cc1 [Rucaparib camsylate]	-8.43
COc1ccccc1Oc1c(NS(=O)(=O)c2ccc(C(C)(C)C)cc2)nc(-c2ncccn2)nc1OCCO [Bosentan]	-4.44
C=C1[C@H](CO)[C@@H](O)C[C@@H]1n1cnc2c(=O)[nH]c(N)nc21 [Entecavir]	-0.773
CCCCCOC(=O)Nc1nc(=O)n([C@@H]2O[C@H](C)[C@@H](O)[C@H]2O)cc1F [Capecitabine]	2.91
CC(=O)O[C@H]1C(=O)[C@@]2(C)[C@H]([C@H](OC(=O)c3ccccc3)[C@]3(O)C[C@H](OC(=O)[C@H](O)[C@@H](NC(=O)c4ccccc4)c4ccccc4)C(C)=C1C3(C)C)[C@]1(OC(C)=O)CO[C@@H]1C[C@@H]2O [Taxol]	-4.11
CN1CC(=O)N2[C@H](c3ccc4c(c3)OCO4)c3[nH]c4ccccc4c3C[C@@H]2C1=O [Tadalafil]	-1.47
CC1CNc2c(cccc2S(=O)(=O)N[C@@H](CCCNC(=N)N)C(=O)N2CC[C@@H](C)C[C@@H]2C(=O)O)C1 (stereo not given in full) [Argatroban]	-2.33
CN/C(=N\CCSCc1nc[nH]c1C)NC#N [Cimetidine]	-5.2
O=C1CCc2cc(OCCCCc3nnnn3C3CCCCC3)ccc2N1 [Cilostazol]	3.03

— the supplement of paper PMC9023506
